Experimental data reported in PubChem BioAssay (NCATS).
“And” between values parts separate entries of the source, which are not always exact repeats. Equal values may be shown once. Inconclusive results are not listed. The source made the active and inactive calls. Calls follow the shape of the dose curve; as a rule, active = well fitted curve in the direction sought with a large enough effect; inconclusive = small, poorly fitted or top-dose-only effect, or another doubt; inactive = no such curve, though single readings can be large; an effect the other way counts as inactive or inconclusive.

Key:
[1] = target: Glutathione peroxidase 1 (Homo sapiens) (UniProt P07203); test: Primary qHTS Assay for Inhibitors of Recombinant Selenoprotein Glutathione Peroxidase 1 (GPX1) (AID 1845191); also: nearly all actives have a fitted effect of over 65% in size; also: potency is read from the fitted curve at half-maximal effect
Sequence of Glutathione peroxidase 1 (Homo sapiens) (P07203 whole entry, looked up): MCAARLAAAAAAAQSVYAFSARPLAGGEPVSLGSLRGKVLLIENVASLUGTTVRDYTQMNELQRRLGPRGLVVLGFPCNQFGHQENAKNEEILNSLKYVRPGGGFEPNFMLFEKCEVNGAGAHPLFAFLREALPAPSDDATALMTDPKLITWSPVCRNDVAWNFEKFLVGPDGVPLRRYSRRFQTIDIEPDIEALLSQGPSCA
Outline: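 GPX1 10 nM, GR 100 nM, GSH 1 mM, NADPH 0.5 mM, CHP 0.5 mM (final). 30-min cpd preincubation, RT. Ex340/Em450 read t=0, t=15 min.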

[2] = target: Phospholipid hydroperoxide glutathione peroxidase GPX4 (Homo sapiens) (UniProt P36969); test: Primary qHTS Assay for Inhibitors of Recombinant Selenoprotein Glutathione Peroxidase 4 (GPX4) (AID 1845192); also: nearly all actives have a fitted effect of over 65% in size
Sequence of Phospholipid hydroperoxide glutathione peroxidase GPX4 (Homo sapiens) (P36969 whole entry, looked up): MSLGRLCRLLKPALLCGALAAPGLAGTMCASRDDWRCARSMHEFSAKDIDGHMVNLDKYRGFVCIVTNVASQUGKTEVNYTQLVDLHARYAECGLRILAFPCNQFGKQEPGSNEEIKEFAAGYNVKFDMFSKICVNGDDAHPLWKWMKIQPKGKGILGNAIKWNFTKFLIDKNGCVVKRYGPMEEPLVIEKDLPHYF
Outline: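 qHTS, GR-coupled: GPX4 200 nM + cpd 30 min RT → GSH 1 mM, NADPH 0.5 mM, GR 100 nM → CHP 0.5 mM start; fluor 340/450 at t0 and t15 min; no-enzyme wells as control.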

[3] = target: Luciferin 4-monooxygenase (Photinus pyralis) (UniProt P08659); test: Primary firefly luciferase (FLuc) qHTS assay for identification of artifact compounds. (AID 1845220); also: nearly all actives have a fitted effect of over 60% in size; also: potency is read from the fitted curve at half-maximal effect
Outline: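 In this counter-screen for luciferase artifacts, test compounds met substrate (10 uM each luciferin and ATP) before 10 nM enzyme started the reaction. Light output was measured 5 min later.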

[4] = Primary fluorescence-based thiol-reactive (MSTI) qHTS assay for identification of artifact compounds. (AID 1845221); also: nearly all actives have a fitted effect of over 65% in size; also: potency is read from the fitted curve at half-maximal effect
Outline: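 Curve-fitted percent inhibition (4-parameter Hill) derived from fluorescence, Ex 525/Em 598 nm, scaled with Acetyl-MSTI and MSTI; 1 h incubation at room temperature.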

[5] = Primary redox qHTS assay for identification of artifact compounds. (AID 1845223)
Outline: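 Redox-cycling detection via DTT (250 uM final) oxidation coupled to Amplex Red (25 uM)/HRP (250 mU/mL) in HBSS. 15 min preincubation plus 30 min after DTT, room temperature. Ex/Em 525/598 nm; 4-parameter Hill fit against DMSO and 10 uM DA3003.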

[6] = system: Nanoluciferase (engineered Oplophorus gracilirostris luciferase); test: Primary Nanoluciferase (NLuc) qHTS assay for identification of artifact compounds. (AID 1845222);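 also: NLuc secreted into diluted conditioned medium of S16 cells; series mostly up to about 54 µM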
Outline: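 Using secreted nanoluciferase in S16 culture medium (0.22 um filtered, 1:55 dilution), compounds were preincubated 15 min at RT. Signal was generated with Nano-Glo reagent (1:100) over 5 min.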

Measured: Potency

COc1cc(C)c(Sc2cnc(NC(=O)c3ccc(CNC(C)C(C)C)cc3)s2)cc1C(=O)N1CCN(C(C)=O)CC1 (centres undefined)
inactive: [1] | [2] | [3] | [4] | [5]

C1Cc2[nH]nc(-c3nn[nH]n3)c2C1
inactive: [1] | [2] | [3] | [4] | [6] | [5]

Cn1c2ccccc2c2c3c(c4c5ccccc5n(CCC#N)c4c21)CNC3=O
inactive: [1] | [3] | [6] | [5]

Cc1c(Cn2c(C)nc3c(C(=O)O)cc(N4CCOCC4)cc32)cccc1C(F)(F)F
inactive: [1] | [2] | [3] | [6] | [5]

CC(C)(O)CCc1ccc(OCc2cc(-c3cccc(OC(F)F)c3)c3ncccc3c2)cc1
active: [3] 13.5 µM
inactive: [1] | [2] | [4] | [6] | [5]

Cc1cc(CN2CCN(c3c(Br)cnc4nc(-c5ccc(N6CCN(C)CC6)cc5)[nH]c34)CC2)no1
active: [1] 11.4 µM and 12.9 µM
inactive: [6] | [5]

C[C@]1(CO)CN(c2cc(C(=O)Nc3ccc4c(c3)-c3c(c(C(N)=O)nn3-c3ccc(F)cc3)CC4)c(Cl)cn2)C[C@@]1(C)CO
inactive: [1] | [2] | [4] | [6] | [5]

N#CCNC(=O)c1ccc(-c2ccnc(Nc3ccc(N4CCOCC4)cc3)n2)cc1
inactive: [1] | [2] | [3] | [6] | [5]
active: [4] 1.5 µM

Cn1c(=O)n(-c2ccc(C(C)(C)C#N)cc2)c2c3cc(-c4cnc5ccccc5c4)ccc3ncc21
inactive: [1] | [2] | [3] | [4] | [6]

COc1cc(-c2nn(C3CCC(N4CCN(C(C)=O)CC4)CC3)c3ncnc(N)c23)ccc1NC(=O)c1cc2ccccc2n1C (centres undefined)
inactive: [1] | [3] | [4] | [6]

CN(C)CC(C)(C)CNc1nn2c(-c3ccccc3)nnc2cc1C1CCC1
inactive: [1] | [2] | [3] | [4] | [6] | [5]

CCCNC(=O)Nc1ccc(Oc2ncnc3cc(OC)c(OC)cc23)cc1Cl
inactive: [1] | [4] | [6] | [5]

CC(C)Nc1cc(C(F)(F)F)cc2nc(NC(=O)c3cccnc3)nn12
inactive: [1] | [2] | [3] | [4] | [6] | [5]

O=C(O)CCCc1c[nH]c2ccccc12
inactive: [1] | [3] | [4] | [6]

COc1cc2c(Oc3ccc(-c4cnc(Nc5ccc(F)cc5)n(C)c4=O)cc3F)ccnc2cc1OCCCN1CCOCC1
inactive: [1] | [2] | [3] | [4] | [6]

Cc1cn2c(-c3cn[nH]c3)cnc2c(Nc2ccc(C(=O)N3CCNCC3)cc2F)n1
inactive: [1] | [2] | [3] | [4] | [6]

COc1ccc2c(c1)CC[C@@H](CN(C)CC(=O)O)[C@H]2c1ccccc1
inactive: [1] | [2] | [3] | [4] | [6]

CS(=O)(=O)N1CCN(Cc2cc3nc(-c4cccc5[nH]ncc45)nc(N4CCOCC4)c3s2)CC1
inactive: [1] | [2] | [3] | [4] | [6] | [5]

Cc1ccc(C(=O)Nc2cccc(C(F)(F)F)c2)cc1-c1ccc2nc(NCCN3CCOCC3)ncc2c1
inactive: [1] | [2] | [3] | [4] | [6] | [5]

CCOC(=O)C1=C(C)NC2=C(C(=O)CC(C)(C)C2)C1c1ccc(-c2ccccc2)cc1 (centres undefined)
inactive: [1] | [2] | [3] | [4]

C[C@@H]1COC(Nc2ccc3ncnc(Nc4ccc(OCc5nccs5)c(Cl)c4)c3c2)=N1
inactive: [1] | [2] | [4] | [5]

C=CC(=O)N1CCC[C@@H](n2nc(-c3ccc(Oc4ccccc4)cc3)c3c(N)ncnc32)C1
inactive: [1] | [2] | [3] | [6] | [5]

CNC(=O)c1ccc(N2C(=S)N(c3cnc(C#N)c(C(F)(F)F)c3)C(=O)C23CCC3)cc1F
inactive: [1] | [2] | [3] | [4] | [6]
